These results are taken from PubChem BioAssay (NCATS).

Assay [1] deals with Arylsulfatase A (Homo sapiens) (UniProt P15289). Nature of the assay: qHTS screen for enhancers of Arylsulfatase A (ASA1): LOPAC Validation Assay (AID 720538). Also: potency is read from the fitted curve at half-maximal effect. Particulars: ASA enzyme activity, LOPAC qHTS enhancer assay; series mostly up to 57.5 µM. The procedure, abridged:
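SV40-transformed fibroblasts from an MLD patient (ASA-I179S) were treated with compound for 48 h at 37 C. They were then lysed with 0.5 mM pNCS substrate (final) for 14 h at room temperature and stopped with NaOH; signal read by fluorescence (Ex 525/Em 598 nm), with increase denoting enhanced activity.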
A general note: qHTS replaces the single test concentration by a dilution series.

Assay [2] in a line: qHTS for compounds that reverse cellular toxicity of Amyloid beta (A-beta) peptide in yeast: LOPAC Validation Assay (AID 720559).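 Also: plate controls were DMSO for no effect and equimolar ferric chloride plus clioquinol rescue for full effect.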 Particulars: yeast expressing A-beta; Potency: rescue of growth toxicity; series mostly up to 46.1 µM. The essentials: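 Yeast expressing toxic A-beta grown with pinned compounds at 30 C for 48 hr. Growth measured as absorbance at 600 nm; data normalized to DMSO and to an equimolar FeCl3/clioquinol mixture as positive control.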

The nature of assay [3]: qHTS for Activators of Parkin Expression: LOPAC Validation Assay (NLuc Reporter) (AID 720572). Conditions: Parkin promoter NanoLuc reporter cells, luminescence; series mostly up to 46.1 µM. The procedure, abridged:
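NLuc signal, read 10 min after reagent and following a prior FLuc read, is normalized to DMSO (0) and positive controls (100%). Cells: neuronal Parkin-promoter coincidence reporter line; compounds tested 7-point, 24 h, 37 C, 5% CO2.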

The nature of assay [4]: qHTS for Activators of Parkin Expression: LOPAC Validation Assay (FLuc Reporter) (AID 720573; also: potency is read from the fitted curve at half-maximal effect). Particulars: Cell line, PRKN promoter firefly luciferase reporter; series mostly up to 46.1 µM. The procedure, abridged:
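Neuronal cell line stably expressing FLuc/NLuc coincidence reporter under the Parkin promoter, 1,500 cells/well, dosed 24 h after seeding in 7-point series for 24 h at 37 C. FLuc luminescence read; normalized to DMSO and positive control (100%).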

Assay [5] concerns the target T1, Hexokinase-4 (Homo sapiens) + Glucokinase regulatory protein (Homo sapiens) (UniProt P35557+Q14397). In words: qHTS assay for inhibitors of recombinant human GCK-GKRP interaction: Diaphorase-coupled assay (AID 743205). Particulars: G6PDH/diaphorase resorufin fluorescence; series mostly up to 57.5 µM. The essentials:
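Compounds pre-incubated 20 min with substrate, then 10 nM GST-GCK with 10 nM FLAG-GKRP added. GCK activity coupled via G6PDH and diaphorase to resorufin (5 mM glucose, 0.4 mM ATP, 0.15 mM NADP+, pH 7.6), read kinetically over 30 minutes at Ex 525/Em 590 nm.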

In assay [6] the target is T1, Hexokinase-4 (Homo sapiens) + Glucokinase regulatory protein (Homo sapiens). In words: qHTS assay for inhibitors of recombinant human GCK-GKRP interaction: ADP-Glo assay (AID 743206).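 Also: plate controls were DMSO plus enzyme for no effect and no enzyme for full effect.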 Conditions: ADP-Glo luminescence, 60 min; series mostly up to 76.9 µM. The procedure, abridged:
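Pin-transferred compounds meet a 15 nM GST-GCK/15 nM FLAG-GKRP/2 uM S6P mix (dispense concentrations). ATP is then added to 0.4 mM final with 5 mM glucose, and the reaction runs 60 min at room temperature. ADP is quantified luminescently.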

For assay [7] the target is unchanged. In words: qHTS assay for inhibitors of recombinant human GCK-GKRP interaction: HTRF assay (AID 743207).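 Also: 0% = DMSO with GCK present and -100% = DMSO wells lacking GCK.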 Particulars: recombinant GCK-GKRP HTRF binding, 60 min, with sorbitol-6-phosphate; series mostly up to 57.5 µM. The procedure, abridged:
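HTRF binding of 5 nM GST-GCK and 5 nM FLAG-GKRP with 2 uM S6P in pH 7.1 Hepes buffer (MgCl2, KCl, DTT, Tween 20, BSA). Anti-FLAG XL665 and anti-GST donor added, 60 min at room temperature; 665/615 nm read, normalized to with- and without-GCK controls.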

Assay [8] is described as follows: qHTS Assay for Identifying Gametocytocidal Compounds (AID 743244). Also: potency is read from the fitted curve at half-maximal effect.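 As to max response: % is scaled to controls: 0 for no effect and ±100 for the full control effect; actives lower the fluorescent signal which means gametocytes are killed.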 Particulars: P. falciparum 3D7 stage III-V gametocytes, alamarBlue, 72 h; max response: stronger effect = lower value. The essentials:
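Late gametocytes (III–V), P. falciparum 3D7; 72 h drug, then 24 h alamarBlue; resazurin reduction read by fluorescence.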

Assay [9] can be described thus: qHTS assay for small molecule agonists of the antioxidant response element (ARE) signaling pathway measured by Nrf2-dependant transcriptional activity (AID 720636; active = well fitted curve in the direction sought with a large enough effect in the repeat runs; an effect the other way counts as inactive or inconclusive;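 also: HepG2 cells with an ARE-driven luciferase reporter; % of control where 0% means no effect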). Conditions: ARE-luc HepG2, Nrf2 luciferase reporter, 16 h; series mostly up to 92.4 µM. The procedure, abridged:
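Nrf2-dependent transcription is measured in ARE-luc HepG2 cells: compound is applied for 16 hr at 37 C after a 6 hr attachment period, and luciferase activity is quantified by luminescence using ONE-Glo.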

The nature of assay [10]: qHTS assay for small molecule agonists of the antioxidant response element (ARE) signaling pathway measured by Nrf2-dependant transcriptional activity - cell viability counter screen (AID 720653; active = well fitted curve in the direction sought with a large enough effect in the repeat runs; an effect the other way counts as inactive or inconclusive; also: % is scaled to controls: 0 for no effect and ±100 for the full control effect). Conditions: ARE-bla HepG2 viability, CellTiter-Glo ATP luminescence, 16 h; max response: stronger effect = lower value. The procedure, abridged:
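ARE-bla HepG2 cells treated with compounds for 16 h at 37C; this counter screen measures viability as intracellular ATP by CellTiter-Glo luminescence after 30 min at room temperature.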

The nature of assay [11]: qHTS assay for cell viability of HEK293 cells (AID 743288). Also: % is scaled to controls: 0 for no effect and ±100 for the full control effect; nearly all actives have a fitted effect of over 50% in size. Conditions: ATP luminescence (CellTiter-Glo), 18 h; max response: stronger effect = lower value. The procedure, abridged: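 Steps: plate 2,000 parental HEK293 cells per well; incubate ≥5 h, 37 C; add compounds in DMSO; incubate 18 h, 37 C; add CellTiter-Glo; wait 30 min at room temperature; read luminescence.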
Assay [12] is described as follows: qHTS assay for cell viability of the p53RE-bla HCT-116 cell line (AID 743292). Also: % is scaled to controls: 0 for no effect and ±100 for the full control effect; nearly all actives have a fitted effect of over 55% in size. Particulars: p53RE-bla HCT-116 viability, ATP luminescence, 16 h; series mostly up to 95 µM. The essentials:
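ATP-based luminescence, 16 h compound exposure at 37 C, p53RE-bla HCT-116 cells at 4,000/well.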

“And” between values parts separate entries of the source, which are not always exact repeats. Equal entries are not always repeated. Values without a mark were called inactive. Inconclusive results are not listed. The source made the active and inactive calls. Unless noted, calls follow the shape of the dose curve; as a rule, active = well fitted curve in the direction sought with a large enough effect; inconclusive = small, poorly fitted or top-dose-only effect, or another doubt; inactive = no such curve, though single readings can be large; an effect the other way counts as inactive or inconclusive.

T1 sequence (P35557 whole entry, looked up): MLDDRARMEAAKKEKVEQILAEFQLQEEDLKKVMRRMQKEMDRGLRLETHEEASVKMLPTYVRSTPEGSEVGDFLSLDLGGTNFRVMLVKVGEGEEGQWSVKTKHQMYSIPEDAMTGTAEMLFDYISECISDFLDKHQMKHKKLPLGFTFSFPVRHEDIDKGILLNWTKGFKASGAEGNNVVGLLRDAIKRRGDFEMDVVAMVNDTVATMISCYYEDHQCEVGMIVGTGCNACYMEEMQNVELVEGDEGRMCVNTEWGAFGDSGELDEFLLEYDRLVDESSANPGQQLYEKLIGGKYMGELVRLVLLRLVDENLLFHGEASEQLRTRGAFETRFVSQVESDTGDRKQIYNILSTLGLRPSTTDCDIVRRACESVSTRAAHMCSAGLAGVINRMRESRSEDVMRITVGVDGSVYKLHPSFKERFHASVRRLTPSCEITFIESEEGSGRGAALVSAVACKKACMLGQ
T1 sequence (Q14397 whole entry, looked up): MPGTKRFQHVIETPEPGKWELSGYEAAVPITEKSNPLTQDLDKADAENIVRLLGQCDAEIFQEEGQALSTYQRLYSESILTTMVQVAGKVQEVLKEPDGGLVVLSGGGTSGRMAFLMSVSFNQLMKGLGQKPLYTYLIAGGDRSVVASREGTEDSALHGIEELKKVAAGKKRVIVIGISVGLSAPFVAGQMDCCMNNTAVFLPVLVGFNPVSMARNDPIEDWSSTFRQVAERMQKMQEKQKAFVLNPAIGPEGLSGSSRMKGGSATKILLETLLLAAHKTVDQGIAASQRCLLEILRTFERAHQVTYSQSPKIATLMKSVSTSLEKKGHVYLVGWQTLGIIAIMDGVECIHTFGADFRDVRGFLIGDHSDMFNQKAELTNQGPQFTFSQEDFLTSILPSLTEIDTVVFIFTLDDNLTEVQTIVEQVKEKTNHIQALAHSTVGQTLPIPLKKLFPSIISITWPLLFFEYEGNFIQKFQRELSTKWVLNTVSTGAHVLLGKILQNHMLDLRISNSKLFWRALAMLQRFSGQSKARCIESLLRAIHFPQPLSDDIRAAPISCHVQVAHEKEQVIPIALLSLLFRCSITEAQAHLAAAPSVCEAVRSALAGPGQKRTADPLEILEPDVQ
Chain of Arylsulfatase A (Homo sapiens) (P15289 whole entry, looked up): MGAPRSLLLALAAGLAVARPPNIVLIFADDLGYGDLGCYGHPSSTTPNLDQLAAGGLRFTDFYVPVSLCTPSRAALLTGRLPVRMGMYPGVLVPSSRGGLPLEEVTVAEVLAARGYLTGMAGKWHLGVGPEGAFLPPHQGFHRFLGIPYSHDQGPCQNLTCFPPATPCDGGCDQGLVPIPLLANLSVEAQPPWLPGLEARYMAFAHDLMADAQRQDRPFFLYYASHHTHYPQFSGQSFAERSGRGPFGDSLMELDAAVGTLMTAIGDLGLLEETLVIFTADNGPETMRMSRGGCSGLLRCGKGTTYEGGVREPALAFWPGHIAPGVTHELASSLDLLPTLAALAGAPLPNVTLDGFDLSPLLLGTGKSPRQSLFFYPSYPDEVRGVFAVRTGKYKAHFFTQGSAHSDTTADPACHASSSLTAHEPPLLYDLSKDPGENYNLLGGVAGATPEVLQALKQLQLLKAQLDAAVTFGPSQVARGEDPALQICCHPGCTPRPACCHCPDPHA

`CCN1/C(=C/C(C)=O)Sc2ccc(OC)cc21`: the Potency result in [1], in assay [2], in assay [3], in [4], in assay [6] and in assay [7] was “inactive” in each case. For the same compound, the outcome in [5] was inactive. Moreover, in assay [8], the max response is 22.2%.

For `C[N+](C)(C)CC(=O)[O-]`, the Potency entry in assay [1], in assay [2], in assay [3], in [4] and in [6] was “inactive” throughout. Moreover, the result in [5] was inactive.

For the compound `Nc1nc(Cl)nc2c1ncn2[C@@H]1O[C@H](CO)[C@@H](O)[C@H]1O`, the Potency result in [1], in assay [2], in assay [3], in assay [4], in assay [6] and in assay [7] was “inactive” throughout. For the same compound, the result in assay [5] was inactive. The max response in [8] was 6.66%.

With `CC(C)NCC(O)COc1cccc2ccccc12` (stereo not drawn), the Potency result in assay [1], in assay [2], in [3], in assay [4], in assay [9] and in assay [6] was “inactive” throughout. Further, the Potency result in assay [7] and in [12] was “inactive” in each case. Moreover, the max response in assay [10] was -11.2% and -5.42%; in assay [11], 1.78% and -12.1%. In addition, in assay [5], the result was inactive.

For the compound `CNC(=O)[C@H]1O[C@@H](n2cnc3c(NCc4ccc(N)cc4)ncnc32)[C@H](O)[C@@H]1O`, the Potency entry in assay [1], in [2], in assay [3], in assay [4], in [6] and in assay [7] was “inactive” each time. Also, the outcome in assay [5] was inactive. Besides, in [8], the max response is 6.14%.

`Ic1ccc(N2CCN(Cc3c[nH]c4ncccc34)CC2)cc1`: the Potency result in assay [1], in assay [2], in [3], in assay [4], in assay [6] and in [7] was “inactive” throughout. Besides, in [5], the result was inactive. Further, the max response in assay [8] was 5.54%.

Take `O=C(c1cc(O)c(O)c([N+](=O)[O-])c1)c1ccccc1F`: the Potency in assay [1] was 19 µM (active). Moreover, the Potency result in [2], in assay [3], in [4], in assay [6] and in assay [7] was “inactive” each time. The outcome in assay [5] was inactive. In [8], the max response is 18.1%.

Regarding `C[N+](C)(C)CCOP(=O)(O)OP(=O)([O-])OC[C@H]1O[C@@H](n2ccc(N)nc2=O)[C@H](O)[C@@H]1O`, the Potency entry in assay [1], in [2], in assay [3], in assay [4], in [6] and in assay [7] was “inactive” in each case. Also, the outcome in [5] was inactive. Besides, in [8], the max response is 1.57% and 1.8% and 27.7%.

On to `NC(CCCP(=O)(O)O)C(=O)O` (stereo not drawn), for which the Potency result in [1], in [2], in assay [3], in [4], in assay [6] and in assay [7] was “inactive” in each case. The result in [5] was inactive. For the same compound, the max response in assay [8] was 8.77%.

Take `COc1cc2nc(N3CCN(C(=O)OCc4ccccc4)C(C(=O)NC(C)(C)C)C3)nc(N)c2cc1OC` (stereo not drawn): the Potency result in [1], in [2], in assay [3], in [4] and in assay [6] was “inactive” in each case. In addition, in [5], the outcome was inactive.

Take `O=C1/C(=C/c2ccsc2)CC/C1=C\c1cccs1`: the Potency entry in assay [1], in assay [2], in assay [3], in [6] and in [7] was “inactive” each time. Besides, the Potency in [4] is 18.4 µM (active). Besides, in assay [5], the result was inactive. Also, the max response in [8] is 30.3%.

Take `CC(C)(C)c1ccc(S(=O)(=O)/C=C/C#N)cc1`: the Potency result in assay [1], in assay [2], in assay [3], in assay [4], in [6] and in [7] was “inactive” each time. Also, the outcome in assay [5] was inactive.

Turning to `NC(=O)C1=CN(C2OC(COP(=O)(O)OP(=O)(O)OC[C@H]3O[C@@H](n4cnc5c(N)ncnc54)[C@H](OP(=O)(O)O)[C@@H]3O)C(O)C2O)C=CC1` (stereo partly drawn), the Potency entry in assay [1], in assay [2], in [3], in assay [4], in [6] and in [7] was “inactive” in each case. In [5], the outcome was inactive. The max response in assay [8] was -6.13%.

Take `O=c1[nH]c2cc([N+](=O)[O-])c([N+](=O)[O-])cc2[nH]c1=O`: the Potency in assay [1] is 8.49 µM (active). Moreover, the Potency entry in assay [2], in assay [3], in assay [4], in assay [6] and in assay [7] was “inactive” in each case. Besides, the outcome in [5] was inactive. Also, the max response in assay [8] is 23.7%.

`O=C(CCCCCN1CCN(c2ccccc2-c2ccccc2)CC1)NC1CCCc2ccccc21` (stereo not drawn): the Potency entry in assay [1], in assay [2], in assay [3], in assay [4], in assay [6] and in assay [7] was “inactive” throughout. The outcome in [5] was inactive.

As for `O=S(=O)(c1cccc2c(I)cccc12)N1CCCNCC1`, the Potency result in assay [1], in assay [2], in assay [3], in assay [4] and in assay [6] was “inactive” throughout. Moreover, in [5], the result was inactive.

Regarding `CCCCCCCCCCCCCCCCCCNC(=O)OCC(COP(=O)([O-])OCC[n+]1ccsc1)OC` (stereo not drawn), the Potency entry in assay [1], in assay [2], in [3], in [4], in assay [6] and in [7] was “inactive” each time. For the same compound, in assay [5], the outcome was inactive. For the same compound, in [8], the max response was 12.3%.

`CCCC1(C)C(C#N)(C#N)C1(C#N)C#N`: the Potency result in assay [1], in [2], in assay [3], in assay [4], in assay [6] and in assay [7] was “inactive” in each case. Moreover, the outcome in assay [5] was inactive. Besides, the Potency in [8] was 2.24 µM (active).

Consider `C[N+]1(C)CCC(OC(=O)C(c2ccccc2)c2ccccc2)CC1`, for which the Potency entry in [1], in [2], in assay [3], in assay [4] and in assay [6] was “inactive” in each case. The result in assay [5] was inactive.

For `CN1C2CC(OC(=O)[C@H](CO)c3ccccc3)CC1C1OC12` (stereo partly drawn), the Potency entry in [1], in [2], in assay [3], in [4], in assay [6] and in assay [7] was “inactive” throughout. Also, the outcome in [5] was inactive. Further, the max response in assay [8] is 21.9%.

In the case of `CCCCCCCCCCCCCCCC(=O)NCC(COP(=O)([O-])OCC[N+](C)(C)C)OCC` (stereo not drawn), the Potency result in [1], in assay [2], in [3], in [4], in assay [6] and in [7] was “inactive” in each case. Further, the outcome in assay [5] was inactive. Besides, in [8], the max response was 1.33%.

In the case of `COc1cc2c(CCNC(C)=O)c[nH]c2cc1Cl`, the Potency entry in assay [1], in [2], in assay [3], in [4], in assay [6] and in assay [7] was “inactive” throughout. The outcome in assay [5] was inactive. Further, the max response in [8] is 6.49%.

In the case of `NS(=O)(=O)C#Cc1ccccc1`, the Potency entry in [1], in [2], in assay [3], in assay [4], in [6] and in assay [7] was “inactive” in each case. Also, in assay [5], the outcome was inactive.

With `Clc1ccc(N2CCN(Cc3cc4ccccn4n3)CC2)cc1`, the Potency result in assay [1], in assay [2], in assay [3], in [4], in assay [6] and in assay [7] was “inactive” throughout. For the same compound, in assay [5], the outcome was inactive.
